# This is a sample that favours compounds with a hit; in the whole collection about 3.1% have one here.
# Imprint erasure = genomic imprint erasure induction | AID 1948 | Potency, µM (highest dose often 60.7 µM), for inactives: top-dose activity change, positive = activation, actives largely listed as activators | actives 0.02% (n = 110,000) | mouse ES Peg3-LacZ reporter, beta-gal luminescence, 40 h
#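 Each well holds 300 Peg3LacZ-Neo (maternal) female ES cells incubated 40 h at 37C, 5% CO2. LacZ is measured by BetaGlo luminescence, with AC50 and maximum efficacy derived from dose-response curves.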
# TSHR agonist = TSH receptor (human) agonism. P16473. HEK293-CNG-TSHR cells (CNG channel as cAMP sensor), membrane potential dye, cAMP. Potency, µM (doses to about 57.1 µM), inactives show at the highest dose activation, usual class: activators. actives 0.48% (n = 73,000); active = well fitted activation curve with a large enough effect in the main read-out, with a control signal flat, not every such curve was filed as active; inconclusive = small, poorly fitted or top-dose-only effect, or a change in a side signal; inactive = no such curve, though single readings can be large or run the other way; % of control where 0% means no effect;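 note: the control signal comes from parental cells without the receptor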
# Target sequence (P16473 whole entry, looked up): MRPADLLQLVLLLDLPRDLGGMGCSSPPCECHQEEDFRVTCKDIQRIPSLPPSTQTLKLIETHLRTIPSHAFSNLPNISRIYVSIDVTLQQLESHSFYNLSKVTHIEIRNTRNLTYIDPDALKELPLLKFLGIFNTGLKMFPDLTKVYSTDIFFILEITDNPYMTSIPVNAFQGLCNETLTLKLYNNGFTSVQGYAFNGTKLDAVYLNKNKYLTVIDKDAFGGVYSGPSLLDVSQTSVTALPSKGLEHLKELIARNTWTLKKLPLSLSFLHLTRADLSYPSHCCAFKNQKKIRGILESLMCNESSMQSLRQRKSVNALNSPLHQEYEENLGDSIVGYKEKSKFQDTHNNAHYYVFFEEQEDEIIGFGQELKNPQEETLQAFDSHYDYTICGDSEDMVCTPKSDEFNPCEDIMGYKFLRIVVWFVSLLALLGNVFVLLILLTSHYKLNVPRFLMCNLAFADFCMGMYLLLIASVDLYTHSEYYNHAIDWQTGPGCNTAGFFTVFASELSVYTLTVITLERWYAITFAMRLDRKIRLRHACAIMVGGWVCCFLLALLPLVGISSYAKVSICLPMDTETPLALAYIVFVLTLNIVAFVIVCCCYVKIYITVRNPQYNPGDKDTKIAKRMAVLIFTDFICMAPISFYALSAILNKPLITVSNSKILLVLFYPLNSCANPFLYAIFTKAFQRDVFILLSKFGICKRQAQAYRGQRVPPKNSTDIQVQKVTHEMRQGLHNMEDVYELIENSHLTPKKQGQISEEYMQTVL
#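 cAMP rise detected as CNG-channel membrane depolarization by fluorescent dye (emission 590 nm), 30 min after compound, following 60 min dye loading containing 100 uM RO 20-1724 at room temperature. Cells: TSHR/CNG HEK 293, with parental CNG HEK 293 as control.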
# IkB sig inh = suppresses IkB signaling in ABC-DLBCL reporter cells; ABC-DLBCL IkBa-CBG/CBR dual luciferase ratio, 4 h; response scale: scaled: untreated 0%, proteasome inhibitor 100%; Potency, µM (doses to about 57.1 µM), for the others: at the top dose IkBa stabilization activation; actives 0.04% (n = 110,000); AID 445; active = well fitted curve in the direction sought with a large enough effect in the signal ratio, not every such curve was filed as active; inconclusive = small, poorly fitted or top-dose-only effect, or a change in a side signal; the % refers to the signal ratio;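 note: the direction sought is a rising ratio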
#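 In this assay, an IκBα–CBG68 fusion accumulates when IKK-driven degradation is blocked; native CBR normalizes for cell number. OCI-Ly3 cells were treated 4 h with compound and doxycycline, then green and red light read after Chroma-Glo addition.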
# HEK293 cAMP cs = counter-screen for TSHR agonists: cAMP increase in parental HEK293; parental HEK293 CNG cAMP sensor, membrane potential fluorescence; Potency, µM (series often up to 57.1 µM), for inactives: top-dose activation, usual class: activators; actives 2.5% (n = 73,000); AID 938; note: % of control where 0% means no effect; nearly all actives have a fitted effect of over 55% in size
#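 Parental HEK 293 cells stably expressing a cAMP-gated CNG channel were loaded with membrane potential dye containing 100 uM RO 20-1724 for 60 min. Compound added for 30 min; depolarization read as fluorescence intensity at 590 nm.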
# p53ts 32C tox = kills p53ts cells at the permissive temperature. actives 0.93% (n = 130,000). AID 924. Potency, µM (top dose mostly 46.1 µM), inactives show top-dose activity change, negative = cytotoxicity, hits mostly cytotoxic. H1299-p53A138V at 32C, ATP luminescence viability, 24 h;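 note: 0% = DMSO and -100% = full killing by reference compound; nearly all actives have a fitted effect of over 55% in size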
#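 Cells: H1299 p53ts (A138V), 600/well, pre-incubated 16–30 h at 37C. Cpd up to 46 uM, 24 h, 32C. Readout: ATPlite luminescence, 20 min RT. Normalization: DMSO vs tamoxifen 100 uM. AC50 by Hill equation.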
# p53ts 39C kill = cytotoxicity in p53ts cells at nonpermissive temperature; H1299-p53A138V viability at 39C, ATP luminescence, 24 h; Potency, µM (top dose mostly 46.1 µM), for inactives: at the top dose activity change, negative = cell killing, hits mostly cytotoxic; actives 1.5% (n = 130,000); AID 902; note: % is set by controls: 0 for no effect and ±100 for the full control effect; nearly all actives have a fitted effect of over 55% in size
# Active calls of the source: *; ? = inconclusive; . = not tested or not shown; [ ] = dose if it differs, or a comment. Unless noted, calls come from the whole dose curve; as a rule, active = well fitted curve in the direction sought with a large enough effect; inconclusive = small, poorly fitted or top-dose-only effect, or another doubt; inactive = no such curve, though single readings can be large; an effect the other way counts as inactive or inconclusive. Potency is the fitted concentration of half-maximal effect.
SMILES,Imprint erasure,TSHR agonist,IkB sig inh,HEK293 cAMP cs,p53ts 32C tox,p53ts 39C kill
Cc1ccc(C)c(S(=O)(=O)c2nnn3c2nc(N2CCCCC2)c2sccc23)c1,-17.4%[10.9 µM],.,?,.,14.8%,-1.8%
Cc1cccc(NC(=O)CSc2nnc(-c3ccccc3)n2N)c1,-7.4%,7.4%,-0.1%,-11.9%,-3.9%,7.5%
O=C(c1cnn2c(C(F)(F)F)cc(-c3ccc4c(c3)OCO4)nc12)N1CCCCC1,4.5%,?,0.3%,20µM*,5.4%,-3.6%
COCCn1c(SCC(=O)N2CCCc3ccccc32)nc2ccccc2c1=O,-21.2%,?,1.8%,20µM*,9.0%,-9.6%
CCOc1ccccc1NC(=O)Nc1nnc(N2CCCCCC2)s1,-18.0%[10.9 µM],.,?,.,?,?
CC1CCN(c2nc3ccc(C(=O)NCc4ccc(Cl)cc4)cc3s2)CC1,-7.9%[10.9 µM],.,?,.,9.0%,-6.7%
COC(=O)[C@@]1(Cc2ccc(OC)cc2)[C@H]2c3cc(C(=O)N4CCCC4)n(Cc4cc(F)cc5c4OCOC5)c3C[C@H]2CN1C(=O)c1ccccc1,-11.0%,?,.,3.98µM*,9.1%,2.1%
Cc1ccc(NC(=O)N2CC3CCCN3c3ccccc32)cc1C (stereo not drawn),-8.9%[10.9 µM],.,?,.,?,-11.1%
CCC(C(=O)Nc1cccc(Cl)c1C)n1nc(C)c2sc3ccccc3c2c1=O (stereo not drawn),-11.8%[10.9 µM],.,5.9%,.,-23.8%,-29.5%
CCCN(Cc1cc2cc(C)ccc2[nH]c1=O)C(=O)c1cccc(OC)c1,-24.1%,20.1%,?,18.2%,-8.3%,-4.2%
COc1ccc(-n2ncc3c(NC4CCCC4)ncnc32)cc1,-16.4%[10.9 µM],.,-0.8%,.,5.01µM*,2µM*
CC1=C(C(=O)OC2CCCCCC2)C(c2cccc(Cl)c2)CC(=O)N1 (stereo not drawn),-13.3%[10.9 µM],.,?,.,-19.3%,20µM*
CCCn1c(=O)c2[nH]c(-c3ccccc3)nc2n(CCC)c1=O,2.7%,-2.6%,0.2%,6.6%,-12.5%,-8.2%
CCc1cc(-c2[nH]ncc2-c2ccc3c(c2)OCO3)c(O)cc1O,-15.4%,?,?,25.1µM*,4.6%,6.9%
CCC1CCCCN1C(=O)Cn1c(C(=O)OC)cc2ccsc21 (stereo not drawn),-10.3%,?,-0.2%,25.1µM*,-1.0%,-5.0%
CCn1c(=O)cc(OCC(=O)N2CCN(c3ccc(C)cc3)C(C)C2)c2ccccc21 (stereo not drawn),-12.7%[10.9 µM],.,?,.,?,?
O=C(COc1ccccc1Cl)Nc1nc2c(s1)CCCC2,-13.9%[10.9 µM],.,-1.7%,.,-14.9%,-18.3%
CCOc1ccc(NS(=O)(=O)c2ccc3c4c(cccc24)C(=O)N3)cc1,-21.7%[10.9 µM],.,?,.,6.8%,-10.1%
COCCN(CCOC)S(=O)(=O)c1ccc(C(=O)Nc2nnc(C)o2)cc1,-3.2%,-2.8%,0.7%,7.1%,-1.2%,-4.3%
CCCn1c(-c2ccc(F)cc2)nc2c(NCCCN(C)C)nc(C)nc21,-8.1%,?,.,25.1µM*,-16.6%,3.3%
O=C(CSc1nc2ccccc2c(=O)n1-c1ccccc1)NCc1ccco1,.,?,-3.4%,25.1µM*,-2.7%,4.9%
CCN1c2ccccc2NC2C1C(C(C)=O)C(=O)N2c1ccc(Cl)cc1 (stereo not drawn),2.7%,4.8%,?,13.7%,?,20µM*
O=C(CSc1nnc(-c2ccccc2)o1)Nc1ccccc1F,-92.9%,17.4%,?,1.3%,12.6µM*,10µM*
COc1cccc(-c2nnc(SCC(=O)OC(C)C)n2N)c1,-16.6%,12.6µM*,2.0%,11.3%,4.2%,6.3%
[O-][N+]1=C2CCC/C(=N\O)C2=NC12CCCCC2,4.8%,-4.2%,-1.5%,-3.3%,0.7%,0.0%
SMILES,Imprint erasure,TSHR agonist,IkB sig inh,HEK293 cAMP cs,p53ts 32C tox,p53ts 39C kill
CC(C)n1c(C(=O)OCC(=O)NCc2ccc3c(c2)OCO3)cc2occc21,0.3%,?,?,15.8µM*,7.1%,-14.0%
O=C(/C=C\c1ccc(O)cc1)c1ccc(O)cc1O,.,-23.7%,0.5%,-17.6%,23.9%,34.8%
CCc1ccc(NS(=O)(=O)c2cc(-c3cnc(C4CC4)o3)ccc2C)cc1,14.9%[10.9 µM],.,14.0%,.,31.4%,20µM*
N#CCCn1c(=O)c(-c2cccs2)nc2cnc(Oc3cccc(Cl)c3)nc21,.,-10.9%,-1.1%[11.4 µM],-23.2%,-0.7%,-0.6%
CCOC(=O)c1ccc(NS(=O)(=O)c2cc3c(cc2C)n(C)c(=O)c(=O)n3C)cc1,.,.,.,.,6.9%,.
O=C1O[C@@H]([C@H](O)[C@H](O)[C@H](O)CO)[C@@H](O)[C@@H]1O,-8.1%[10.9 µM],3.7%[11.4 µM],-1.1%[11.4 µM],10.6%[11.4 µM],6.1%[9.22 µM],3.5%[9.22 µM]
N#Cc1ccc2ccn(CC(=O)NC3CCCCC3)c2c1,0.9%,?,0.4%,15.8µM*,2.0%,-6.4%
COc1cccc(N2CCN(c3ncc4c(n3)CCN(Cc3ccc(Br)cc3)C4)CC2)c1,-10.9%[10.9 µM],.,-0.3%,.,-12.0%,-23.1%
CCc1ccc2occ(CC(=O)Nc3c(C(=O)Nc4ccc(Cl)cc4)oc4ccccc34)c2c1,-14.9%[10.9 µM],.,-0.5%,.,1.5%,-25.2%
O=C(NC1CCCCC1)NC1CCN(S(=O)(=O)Cc2ccccc2)CC1,.,-18.0%,-1.8%,9.1%,-7.7%,6.5%
CCOc1cccc(-c2nnc3sc(COc4ccc(Cl)cc4)nn23)c1,-2.0%,?,3.7%,15.8µM*,-2.7%,2.0%
CCCCC[C@@H](O)[C@@H]1C(=O)O[C@@H](C)[C@@H](O)\C=C/C=C\C=C/C=C\C=C(\C)[C@H](O)C[C@H](O)C[C@H](O)C[C@H](O)C[C@H](O)C[C@H](O)C[C@@H]1O,.,.,0.9%[11.4 µM],-3.3%[11.4 µM],.,.
Cc1nc2sc3c(c2c(=O)n1/N=C/c1ccco1)CCCC3,-8.8%,?,-0.6%,25.1µM*,-4.4%,-9.2%
Clc1ccccc1Cc1cn2cc(-c3ccccc3)nc2s1,-19.1%[10.9 µM],.,?,.,?,3.16µM*
COC(=O)c1ccc(C2c3c(oc4ccc(C)cc4c3=O)C(=O)N2Cc2ccc3c(c2)OCO3)cc1 (stereo not drawn),-5.8%[10.9 µM],.,-0.8%,.,0.9%,7.0%
CNc1nnc(-c2ccc(N(C)C)cc2)s1,.,.,.,.,6.31µM*,7.94µM*
COc1ccc(-c2nnc(C3CCN(S(=O)(=O)c4cccc(Cl)c4)CC3)o2)cc1,-8.6%[10.9 µM],.,?,.,13.9%,-16.3%
